Measurements as given in the supplement of paper PMC10105736.
Values without a mark were called inactive.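 How the source made its calls: active = MAPPIT score above the 99th percentile of random reference set scores in the same batch; inactive = at or below it.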

B1: CG5902 (protein)
chain: MSNSHYNNYQQQQPHSSNGDPEYQHQQMVHQPQRFSNGHGMKTVAVPDMCLFCFEVLDCELNNVDGPSVPVFSNDAYPLFVTWKIGRDKRLRGCIGTFSAMELHHGLREYALTSAFKDSRFAPISRDELPRLTVSVSILQNFEEAQGHLDWQLGVHGIRIEFLTERGCKRTATYLPQVATEQGWDQLQTIDSLLRKGGYRAAITPETRKSIKLTRYRSQEIQMHYKEYREYQERRAQFGKVQC
B2: nAChRbeta1 (protein)
chain: MESSCKSWLLCSILVLVAFSLVSASEDEERLVRDLFRGYNKLIRPVQNMTQKVGVRFGLAFVQLINVNEKNQVMKSNVWLRLVWYDYQLQWDEADYGGIGVLRLPPDKVWKPDIVLFNNADGNYEVRYKSNVLIYPTGEVLWVPPAIYQSSCTIDVTYFPFDQQTCIMKFGSWTFNGDQVSLALYNNKNFVDLSDYWKSGTWDIIEVPAYLNVYEGDSNHPTETDITFYIIIRRKTLFYTVNLILPTVLISFLCVLVFYLPAEAGEKVTLGISILLSLVVFLLLVSKILPPTSLVLPLIAKYLLFTFIMNTVSILVTVIIINWNFRGPRTHRMPMYIRSIFLHYLPAFLFMKRPRKTRLRWMMEMPGMSMPAHPHPSYGSPAELPKHISAIGGKQSKMEVMELSDLHHPNCKINRKVNSGGELGLGDGCRRESESSDSILLSPEASKATEAVEFIAEHLRNEDLYIQTREDWKYVAMVIDRLQLYIFFIVTTAGTVGILMDAPHIFEYVDQDRIIEIYRGK

Key:
Assay in all cases: MAPPIT interaction score (arbitrary units); higher = stronger binary interaction signal, active = hit call of the paper
[1] = target: trbd; conditions: MAPPIT configuration: N-N; pair source set: screen_1
Procedure: (§1)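 MAPPIT in HEK293T cells: Drosophila bait and prey ORFs (from the FlyBi ORF collection) were co-transfected in quadruplicate, with two wells stimulated by erythropoietin. Interaction-dependent JAK-STAT activation was read out with a STAT-responsive firefly luciferase reporter. Positive calls use the 99th percentile of random reference set (RRS) scores within each batch […]. Batches Dvs01 and Dvs02 used the N-N configuration and Dvs04 the N-C configuration. Pairs come from FlyBi screens, CuraGen, DPiM, Finley Y2H, Lit-BM-16, Lit-BS-16 and RRS.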

[2] = target: CG14767; conditions: pair source set: RRS
Procedure: as §1

[3] = target: CG30472; conditions: MAPPIT configuration: N-N; pair source set: RRS
Procedure: as §1
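Further: HEK293T cells with Epo stimulation, STAT-responsive firefly luciferase reporter, fold induction versus unstimulated cells divided by the larger fold induction of two negative controls lacking either bait or prey.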

Binder | MAPPIT interaction score [1] | MAPPIT interaction score ([2]; MAPPIT configuration: N-C) | MAPPIT interaction score ([2]; MAPPIT configuration: N-N) | MAPPIT interaction score [3]
B1 | 2.52 (active) |  |  | 
B2 |  | 0.324 | 0.0737 | -0.0464
